Measured values as given in PubChem BioAssay AID504534 (National Center for Advancing Translational Sciences (NCATS), 2011).
Results filed as inconclusive are left out. A call without a number means that no potency is given here. Active and inactive are the calls of the source. The call rests on the fitted dose curve; in most records, active means well fitted curve in the direction sought with a large enough effect; inconclusive means small, poorly fitted or top-dose-only effect, or another doubt; inactive means no such curve, though single readings can be large or run the other way.

Test: Secondary Assay for Inhibitors of Human Cdc-like kinase 4 (Clk4): HEK-293 Cell Viability Assay;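 further: cytotoxic hits lower the ATP light signal so activity reflects loss of viability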
Conditions: HEK-293 viability, ATP luminescence (CellTiter-Glo), 24/48 h; series mostly up to 46.1 µM
Procedure: NIH Molecular Libraries Probe Production Centers Network [MLPCN] NIH Chemical Genomics Center [NCGC] MLPCN Grant: 1R03MH084827-01 Assay Submitter (PI): Tom Misteli NCGC Assay Overview: Cytotoxicity of the active compounds in the Clk4 screens was assessed using the CellTiter-Glo Luminescent Cell Viability Assay kit (Promega, USA) in the HEK-293 (ATCC) cell line. CellTiter-Glo measures the intracellular ATP present in metabolically active cells using Ultra-Glo as the luciferase to detect ATP levels. In brief, the luciferase in the buffer catalyzes the oxidation of luciferin to oxyluciferin and light which is dependent on ATP. […] Wells treated with various concentrations of cycloheximide (Sigma) and DMSO, and wells with media alone were used as positive and negative controls, respectively. […] [1] http://www.promega.com/tbs/tb288/tb288.pdf
NCGC Assay Protocol Summary: HEK-293 cells were grown in a flask up to 80% confluence. Cells were trypsinized, washed, and resuspended in MEM Eagle + 10% FBS + 1% pen-strep media at a concentration of 120 cells/uL. Five uL/well of cell solution was dispensed into a 1536-well assay plates (Greiner, solid white medium-binding plates) with Aurora Discovery BioRAPTR Flying Reagent Dispenser (FRD; Beckton-Dickenson). Cells were pre-incubated at 37 degree Celsius, 5% CO2 for four hours. Compound and control solutions (23nL) were then transferred to the assay plate using the Kalypsys 1536-pin tool. Assay plates were re- incubated at 37 degree Celsius, 5% CO2. After 24 or 48 hours, five uL of CellTiter Glo detection reagent was added. Luminescence signal was read with Perkin Elmer ViewLux plate reader after 30 min room temperature incubation.
Potency means the concentration at half of the fitted maximal effect.

SMILES | Potency
Cn1ccc2cc(-c3ccc4ncnc(NCc5cccc(F)c5)c4c3)ccc21 | inactive
Cc1nc(CSc2ncnc3ccc(-c4ccc5c(c4)OCO5)cc23)cs1 | inactive
Cc1csc(CNc2ncnc3ccc(-c4cccnc4)cc23)c1 | inactive
COc1cccc(-c2ccc3ncnc(NCc4cccc(C)c4)c3c2)c1 | inactive
Cc1csc(CNc2ncnc3ccc(-c4ccc(C(C)O)o4)cc23)n1 (stereo not given) | inactive
Cc1ccc(CNc2ncnc3ccc(-c4ccc([C@@H](C)O)o4)cc23)o1 | inactive
O=C(O)c1ccc(-c2ccc3ncnc(NCc4nccs4)c3c2)o1 | inactive
Fc1c(-c2ccc3ncnc(NCc4cccs4)c3c2)ccc2c1OCO2 | inactive
CC(Nc1ncnc2ccc(-c3ccc4c(c3)OCO4)cc12)c1ccco1 (stereo not given) | inactive
CCOC(=O)c1ccc(-c2ccc3ncnc(NCc4csc(C)n4)c3c2)o1 | inactive
OCc1ccc(-c2ccc3ncnc(NCCc4cnc[nH]4)c3c2)o1 | inactive
COc1cccc(-c2ccc3ncnc(NCc4cccc(F)c4)c3c2)c1 | inactive
Cc1nc(CN(C)c2ncnc3ccc(-c4ccc5c(c4)OCO5)cc23)cs1 | 28.1 µM (active)
c1csc(CNc2ncnc3ccc(-c4ccc5c(c4)OCO5)cc23)n1 | inactive
c1nc(NCC2CCCO2)c2ccc(-c3ccc4c(c3)OCO4)cc2n1 (stereo not given) | inactive
c1nc(NCCc2cnc[nH]2)c2cc(-c3ccoc3)ccc2n1 | inactive
CN(Cc1cncn1C)c1ncnc2ccc(-c3ccc4c(c3)OCO4)cc12 | inactive
Cc1csc(CNc2ncnc3ccc(-c4cccc(Cl)c4)cc23)c1 | inactive
COc1cccc(Nc2ncc3ncc(=O)n(C)c3n2)c1 | inactive
Cc1occc1-c1ccc2ncnc(NCc3ncc[nH]3)c2c1 | inactive

SMILES | Potency
c1nc(NCc2ccc3c(c2)OCO3)c2cc(-c3ccoc3)ccc2n1 | inactive
CN(C)CCNc1ncnc2ccc(-c3ccc4c(c3)OCO4)cc12 | inactive
Fc1cccc(CNc2ncnc3ccc(-c4ccccc4Cl)cc23)c1 | inactive
Cc1cccc(CNc2ncnc3ccc(-c4ccccc4Cl)cc23)c1 | inactive
Cc1cccc(CNc2ncnc3ccc(-c4ccc5c(c4)OCCO5)cc23)c1 | inactive
c1csc(CNc2ncnc3cc(-c4ccc5c(c4)OCO5)ccc23)c1 | inactive
Fc1cccc(CNc2ncnc3ccc(-c4cccnc4)cc23)c1 | inactive
Clc1ccccc1-c1ccc2ncnc(NCc3cccnc3)c2c1 | inactive
CN(CC(=O)O)c1ncnc2ccc(-c3ccc4c(c3)OCO4)cc12 | inactive
Cc1csc(CNc2ncnc3ccc(-c4ccc5c(ccn5C)c4)cc23)c1 | inactive
Cc1occc1-c1ccc2ncnc(NCCc3cnc[nH]3)c2c1 | inactive
Cc1csc(CNc2ncnc3ccc(-c4ccc(C(=O)O)o4)cc23)n1 | inactive
CS(=O)(=O)CCNCc1ccc(-c2ccc3ncnc(Nc4ccc(OCc5cccc(F)c5)c(Cl)c4)c3c2)o1 | inactive
c1coc(-c2ccc3ncnc(NCc4cccs4)c3c2)c1 | inactive
COc1cccc(Nc2ncc3nc(-c4cn(C)c5ccccc45)c(=O)n(CCC#N)c3n2)c1 | 7.91 µM (active)
Cc1csc(CNc2ncnc3ccc(-c4ccco4)cc23)c1 | inactive
Cc1ccc(CNc2ncnc3ccc(-c4ccc5c(c4)OCO5)cc23)s1 | inactive
c1nc(N2CCNCC2)c2cc(-c3ccc4c(c3)OCO4)ccc2n1 | inactive
CN(CCc1ccco1)c1ncnc2ccc(-c3ccc4c(c3)OCO4)cc12 | inactive
Cc1ccc(CNc2ncnc3ccc(-c4ccc(C(=O)O)o4)cc23)o1 | inactive
